Screening results: PubChem, several laboratories
In the library only some 2.8% were active in any assay of this set; here they are far more common.
KKLEB tox: cytotoxicity in KKLEB CF airway cells, primary screen, cytotoxicity control for CF NF-kB inhibitor project, cell-based, uHTS, fluorescence assay plates; KKLEB CF airway cells viability, ATPlite luminescence, overnight; stronger effect = lower value; cells stimulated with P. aeruginosa culture filtrate; activity change (cytotoxicity), % at 5 µM; 0.36% of 360,000 active;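 active = corrected activity change at or below -50% at 5 µM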
TRPM1 prom inh: inhibitors of MITF-dependent TRPM1 promoter reporter, primary screen, cell-based, SK-MEL-5, single point, luciferase. SK-MEL-5 TRPM1 promoter luciferase, 24 h. AID 488899, 2010. inhibition, % at 12.5 µM. 0.83% of 330,000 active;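 active = mean inhibition across replicates of 60% or more, whatever share of single replicates reaches that level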
HIF-2a inh: HIF-2a reporter inhibitors, primary screen, luminescence, 786-0 RCC cells; AID 624352, 2012; inhibition, % at 18.8 µM; 0.72% of 360,000 active; 786-0 RCC cells HIF-2a reporter, luciferase luminescence, overnight;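 active = inhibition of the luminescence signal of 40% or more relative to plate controls, in a single-dose primary screen at 18.75 µM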
Peg3 promoter: Peg3 promoter-driven luciferase inhibitors, primary screen, cell-based, HeLa, luciferase luminescence. HeLa PEG-Prom luciferase reporter, overnight. inhibition, % at 20 µM. 1.7% of 360,000 active. AID 588405, 2011;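 active = inhibition of at least 50% at 20 µM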
CF NFkB inh: inhibitors of PAF-induced NF-kB signaling, primary screen, cell-based, GFP fluorescence, uHTS; KKLEB NF-kB-GFP reporter, GFP fluorescence overnight; inhibition, % at 5 µM; 0.86% of 360,000 active;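 active = at least 50% inhibition at 5 µM, scaled per plate between neutral and stimulator controls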;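 note: PAF is a Pseudomonas aeruginosa culture filtrate used as stimulus; plate controls were PAF-stimulated DMSO wells for no effect and unstimulated DMSO wells for full effect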
Shn3 3UTR inh: reduction of Shn3 3'UTR firefly luciferase signal, primary screen, Schnurri-3 inhibitor project, cell-based, Clone20 osteoblasts, set 2; Clone20 osteoblast Shn3 3'UTR firefly luciferase, 24 h; inhibition, % at 12.5 µM; 0.52% of 360,000 active; AID 588674, 2011;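 active = mean inhibition of at least 75% with every replicate also reaching 75%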;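 note: 0% = median of neutral control wells and 100% = pilot-screen positive control compound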
CF NFkB conf: inhibitors of PAF-induced NF-kB signaling, retest, confirmation, cell-based, GFP fluorescence, single concentration | shares compounds with CF NFkB inh | KKLEB CF airway cells, overnight | inhibition, % at 5 µM | 64% of 1,300 active; in the data active = inhibition above about 40%;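 note: stimulus PAF is a Pseudomonas aeruginosa filtrate and not platelet activating factor; plate controls were DMSO wells with stimulus for no effect and unstimulated DMSO wells for full effect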
* marks the source's active call; other numbers are inactive results; x = no result shown; ! = not confirmed by another sample.

SMILES	KKLEB tox	TRPM1 prom inh	HIF-2a inh	Peg3 promoter	CF NFkB inh	Shn3 3UTR inh	CF NFkB conf
COc1ccc(OC)c(-c2nnc3n2N=C(c2ccc(OC)c(OCC4CC4)c2)CS3)c1	7	65*	29	33	60*	6	84*
CC1CCCCN1c1ncnc(N)c1[N+](=O)[O-] (stereo not given)	0	-8	14	9	74*	14	64*
O=C(Nc1ccc(S(=O)(=O)NCc2ccco2)cc1)C1CCCCC1	7	6	9	11	-4	11	x
O=C(O)C(Cc1ccccc1)N1C(=O)c2cccc3cccc(c23)C1=O (stereo not given)	-8	13	18	12	0	-7	x
CCc1cc(C(=O)NCC(c2cccs2)N2CCOCC2)sc1C (stereo not given)	10	0	-4	-10	-12	-2	x
COc1ccc(-c2ccc([C@H]3[C@@H]4C=CCC[C@@]4(C)C(=O)N3Cc3ccccc3)c(F)c2)cc1OC	-15	23	28	10	53*	37	33
CCOc1ccc2nc(S(=O)(=O)NC(=O)C3(C)CCN3C(=O)CCc3cccs3)sc2c1 (stereo not given)	5	x	-14	-14	-1	7	x
Cc1nnc(Sc2nc3ccccc3o2)c2ccccc12	-35	-22	-40	-102	55*	-76	52*
CCOc1ccc(S(=O)(=O)NC2CCCC2)cc1	-2	-5	9	12	-12	-7	x
CN(Cc1ccco1)c1ncnc2ccc(-c3ccoc3)cc12	-10	-7	16	1	66*	-10	56*
CCOC(=O)Nc1ccc2c(c1)N(C(=O)CCN(CC)CC)c1ccccc1S2=O (stereo not given)	-30	11	28	58*	91*	1	43*
CC(Sc1nc2ncc(Cl)cc2[nH]1)C(=O)Nc1ccccc1[N+](=O)[O-] (stereo not given)	-14	x	12	15	53*	0	3
COc1ccccc1N1CCN(C(=O)CSc2ccccc2)CC1	8	-64	-153	-138	3	-24	x
COCCN1Cc2cccc(C(=O)Nc3cccc(-c4nc5ccccc5[nH]4)c3)c2C1=O	-20	-29	-138	22	57*	9	68*
c1ccc(CNc2nc(NCc3ccccc3)c3sccc3n2)cc1	-12	x	-12	-5	-22	22	x
Cc1ccc(C(=O)Nc2cccc(C(F)(F)F)c2)cc1NC(=O)c1ccno1	-4	-13	-15	27	60*	4	71*
O=C1c2ccccc2C(=O)c2c1cccc2N1CCCC1	2	-24	-58	-11	-16	6	x
CN(Cc1cccc(C(F)(F)F)c1)C(=O)C1CCC(=O)N(CC2CCCCC2)C1 (stereo not given)	-16	-1	-23	-2	-2	-21	x
O=[N+]([O-])c1cc(S(=O)(=O)N2CCCC2)ccc1OCCOc1ccccc1	-22	-3	-19	14	50*	-37	15
COc1cc(NC(=O)c2csc(-c3ccncc3)n2)cc(C(=O)Nc2cccc(C(F)(F)F)c2)c1	11	4	-19	50	57*!	39	71*
CC(C)(C)C1CCc2c(sc(NC(=O)CSc3ncn[nH]3)c2C#N)C1 (stereo not given)	-23	8	27	-7	44	29	x
CS(=O)(=O)c1ccc(C(=O)OCC(=O)Nc2cccnc2Cl)cc1[N+](=O)[O-]	-31	27	-1	24	90*	94*	40
COc1cccc(/C=N/Nc2ccc(S(=O)(=O)O)cc2)c1O	5	-2	18	11	6	-1	x
CCOC(=O)C1(Cc2cccc(OC)c2)CCCN(C(=O)CCN2CCCO2)C1 (stereo not given)	-15	-76	-300	-303	-3	-92	x
Cc1n[nH]c(=O)c2c(NC(=O)CSc3nc4ccccc4c(=O)n3CCCOC(C)C)oc(C)c12	0	-5	-7	-7	9	12	x
SMILES	KKLEB tox	TRPM1 prom inh	HIF-2a inh	Peg3 promoter	CF NFkB inh	Shn3 3UTR inh	CF NFkB conf
COc1ccc(/C=C/C(=O)c2cc(F)ccc2OC(=O)c2ccc(OC)c(OC)c2)cc1OC	-5	-12	2	23	5	-10	x
O=C(NCc1ccco1)C1C(=O)Nc2ccccc2C(=O)N1C1CCCCC1 (stereo not given)	x	x	-8	x	x	x	x
COCCn1c(=NC(=O)c2sc3ccccc3c2Cl)sc2cc(S(N)(=O)=O)ccc21	-46	-10	18	10	55*	70	24
CC(C)Cc1nc2oc3c(NCC4CCCO4)ncnc3c2c2c1CCC2 (stereo not given)	0	9	16	61*	76*	13	90*
Cc1cc(=O)oc2c3c(cc(OCC(=O)NCc4ccccc4)c12)OC(C)(C)CC3	0	0	3	17	-26	19	x
COc1ccc(-c2cn[nH]c2-c2ccc(OC)cc2O)cc1	-5	6	9	28	72*	21	80*
CCCCCc1cc(O)c2c(C)cc(=O)oc2c1	-8	-3	-46	-9	74*	15	80*
O=C(COc1cc(O)c2c(=O)cc(-c3ccccc3)oc2c1)c1ccccc1	-9	-21	-22	-19	0	-7	x
